Experimental findings from PubChem BioAssay (EPA / NIEHS) are described below.

Holding throughout (settings): mRNA level, 48 h; actives raise or lower the signal
Read-out in test [1]: Alkaline Phosphatase, Placental (ALPP) gene, ALPP (gene 250)
Description: LTEA_HepaRG_ALPP: Life Technologies and Expression Analysis (LTEA) Assay for Alkaline Phosphatase, Placental (ALPP) gene using HepaRG (AID 2283468). The method in brief: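 Using human liver HepaRG cells, chemicals are tested in duplicate over 48 h at half-log concentrations topping at 100 uM; phenobarbital 1 mM serves as induction control. ALPP mRNA change by qRT-PCR, bidirectional fit against vehicle.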

Read-out in test [2]: Bcl-2 (BAD) gene, BAD (gene 572)
Description: LTEA_HepaRG_BAD: Life Technologies and Expression Analysis (LTEA) Assay for Bcl-2 (BAD) gene using HepaRG (AID 2283469). The method in brief: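 BAD transcript change, measured by qRT-PCR against three housekeeping genes and fitted in both directions relative to 0.5% DMSO, after 48 h chemical treatment of human HepaRG liver cells at concentrations up to 100 uM.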

Read-out in test [3]: Bcl-2 (BAX) gene, BAX (gene 581)
Description: LTEA_HepaRG_BAX: Life Technologies and Expression Analysis (LTEA) Assay for Bcl-2 (BAX) gene using HepaRG (AID 2283470). The method in brief: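 Differentiated HepaRG cells exposed 48 h in serum-free induction medium, eight half-log concentrations from 100 uM, in duplicate, 0.5% DMSO vehicle. BAX mRNA by TaqMan qRT-PCR, normalised to ACTB, GAPDH and POLR2A.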

Read-out in test [4]: adenosine kinase (ADK) gene, ADK (gene 132)
Description: LTEA_HepaRG_ADK: Life Technologies and Expression Analysis (LTEA) Assay for adenosine kinase (ADK) gene using HepaRG (AID 2283471). The method in brief: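 Read-out is ADK transcript level measured by qRT-PCR and normalised to three housekeeping genes. Cells are human HepaRG, dosed for 48 h at up to 100 uM in 0.5% DMSO. Gain or loss of signal is fitted against DMSO controls.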

Read-out in test [5]: Alpha-fetoprotein (AFP) gene, AFP (gene 174)
Description: LTEA_HepaRG_AFP: Life Technologies and Expression Analysis (LTEA) Assay for Alpha-fetoprotein (AFP) gene using HepaRG (AID 2283472). The method in brief: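 Differentiated human HepaRG cells exposed 48 h in serum-free induction medium, 8-point half-log series from 100 uM in 0.5% DMSO, duplicate. AFP mRNA by qRT-PCR, normalized to ACTB, GAPDH, POLR2A; bidirectional fit vs DMSO.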

Read-out in another test: BCL2L11 (gene 10018)
In words: LTEA_HepaRG_BCL2L11: Life Technologies and Expression Analysis (LTEA) Assay for Bcl-2 (BCL2L11) gene using HepaRG (AID 2283473). The method in brief: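 Human hepatic HepaRG cultures are treated 48 h with test chemicals (maximum 100 uM, 0.5% DMSO vehicle). Expression of BCL2L11 is measured by qRT-PCR against ACTB, GAPDH and POLR2A, with activity in either direction scored relative to vehicle.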

Read-out in test [6]: Apolipoprotein A-V (APOA5) gene, APOA5 (gene 116519)
In words: LTEA_HepaRG_APOA5: Life Technologies and Expression Analysis (LTEA) Assay for Apolipoprotein A-V (APOA5) gene using HepaRG (AID 2283474). The method in brief:
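Concentration-response of APOA5 expression in HepaRG: eight half-log doses to 100 uM, 48 h, qRT-PCR normalized to ACTB/GAPDH/POLR2A, bidirectional fitting with 0.5% DMSO as baseline.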

Read-out in test [7]: Apoptosis regulator Bcl-2 (Homo sapiens) (UniProt P10415)
In words: LTEA_HepaRG_BCL2: Life Technologies and Expression Analysis (LTEA) Assay for Bcl-2 gene using HepaRG (AID 2283475). The method in brief: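 Differentiated human HepaRG cells in serum-free induction medium exposed 48 h, in duplicate, to 8-point half-log series from 100 uM in 0.5% DMSO. BCL2 mRNA by qRT-PCR (TaqMan/Fluidigm), normalized to ACTB, GAPDH, POLR2A; bidirectional fit against DMSO.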

Read-out in a further test: Caspase-3 (Homo sapiens) (UniProt P42574)
In words: LTEA_HepaRG_CASP3: Life Technologies and Expression Analysis (LTEA) Assay for cysteine-aspartic acid protease (CASP3) using HepaRG (AID 2283477). The method in brief:
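Transcript-level assay: CASP3 mRNA in human HepaRG after 48 h treatment, eight half-log concentrations from 100 uM in 0.5% DMSO, quantified by qRT-PCR.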

Read-out in test [8]: Cytochrome P450 (CYP24A1), CYP24A1 (gene 1591)
Description: LTEA_HepaRG_CYP24A1: Life Technologies and Expression Analysis (LTEA) Assay for Cytochrome P450 (CYP24A1) using HepaRG (AID 2283478). The method in brief: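 Gene expression of CYP24A1 by TaqMan qRT-PCR in HepaRG after 48 h treatment, highest concentration 100 uM; activity fitted in both directions relative to DMSO vehicle.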

Read-out in test [9]: Cytochrome P450 (CYP1A2), CYP1A2 (gene 1544)
In words: LTEA_HepaRG_CYP1A2: Life Technologies and Expression Analysis (LTEA) Assay for Cytochrome P450 (CYP1A2) using HepaRG (AID 2283479). The method in brief: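 In duplicate wells, HepaRG cultures maintained in 0.5% DMSO were treated 48 h across an 8-point, half-log series topping at 100 uM; phenobarbital (1 mM) served as induction control. Expression was read by qRT-PCR.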

Read-out in test [10]: cysteine-aspartic acid protease (CASP8), CASP8 (gene 841)
Description: LTEA_HepaRG_CASP8: Life Technologies and Expression Analysis (LTEA) Assay for cysteine-aspartic acid protease (CASP8) using HepaRG (AID 2283480). The method in brief: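 HepaRG, 48 h exposure, duplicate wells; 8 conc, half-log from 100 uM, 0.5% DMSO. Serum-free induction medium. CASP8 mRNA by TaqMan qRT-PCR, norm. ACTB/GAPDH/POLR2A; gain/loss fitted vs DMSO.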

Read-out in test [11]: Cytochrome P450 (CYP2B6), CYP2B6 (gene 1555)
In words: LTEA_HepaRG_CYP2B6: Life Technologies and Expression Analysis (LTEA) Assay for Cytochrome P450 (CYP2B6) using HepaRG (AID 2283481). The method in brief:
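Human HepaRG, 48 h dosing, 0.5% DMSO vehicle, top dose 100 uM. CYP2B6 transcript by qRT-PCR, housekeeping-normalized, bidirectional curve fit.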

Read-out in test [12]: Cytochrome P450 2C19 (Homo sapiens) (UniProt P33261)
Description: LTEA_HepaRG_CYP2C19: Life Technologies and Expression Analysis (LTEA) Assay for CYP2C19 using HepaRG (AID 2283482). The method in brief: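 Endpoint: CYP2C19 mRNA change, bidirectional fit vs 0.5% DMSO. Cells: HepaRG, 48 h exposure, eight-point series topping at 100 uM. Quantitation: qRT-PCR normalized to ACTB, GAPDH, POLR2A.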

Read-out in the next test: CYP2C8 (gene 1558)
Description: LTEA_HepaRG_CYP2C8: Life Technologies and Expression Analysis (LTEA) Assay for CYP2C8 using HepaRG (AID 2283483). The method in brief: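 CYP2C8 mRNA induction or loss, by qRT-PCR normalized to ACTB/GAPDH/POLR2A, is read in HepaRG cells after 48 h treatment. Concentrations run from 100 uM down in half-log dilutions, with 0.5% DMSO as vehicle and baseline.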

Read-out in the next test: CYP2C9 (gene 1559)
In words: LTEA_HepaRG_CYP2C9: Life Technologies and Expression Analysis (LTEA) Assay for CYP2C9 using HepaRG (AID 2283484). The method in brief:
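Cells plated 48 h, switched to serum-free induction medium, then treated in duplicate for 48 h at eight concentrations (max 100 uM, 0.5% DMSO). RNA then analysed by qRT-PCR for CYP2C9; curves fitted in both directions relative to DMSO.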

Read-out in a further test: CYP2E1 (gene 1571)
Description: LTEA_HepaRG_CYP2E1: Life Technologies and Expression Analysis (LTEA) Assay for CYP2E1 using HepaRG (AID 2283485). The method in brief: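 HepaRG cells, plated 48 h, then exposed 48 h in serum-free induction medium to eight half-log concentrations from 100 uM in 0.5% DMSO, duplicate. CYP2E1 mRNA by qRT-PCR, normalized to ACTB/GAPDH/POLR2A; bidirectional fit versus DMSO.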

Read-out in another test: CYP4A11 (gene 1579)
Description: LTEA_HepaRG_CYP4A11: Life Technologies and Expression Analysis (LTEA) Assay for CYP4A11 using HepaRG (AID 2283486). The method in brief:
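Human hepatic HepaRG cultures receive duplicate 48 h exposures across a concentration-response series topping at 100 uM. Expression changes in CYP4A11 are measured by qRT-PCR relative to DMSO controls.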

Read-out in test [13]: Cytochrome P450 3A4 (Homo sapiens) (UniProt P08684)
In words: LTEA_HepaRG_CYP3A4: Life Technologies and Expression Analysis (LTEA) Assay for CYP3A4 using HepaRG (AID 2283487). The method in brief:
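HepaRG, 48 h exposure, 8-pt CRC from 100 uM (half-log), 0.5% DMSO, duplicates; serum-free induction medium. Readout: CYP3A4 mRNA, qRT-PCR, ACTB/GAPDH/POLR2A normalization. Bidirectional fit vs DMSO.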

Read-out in test [14]: Bcl-2 (BID) gene, BID (gene 637)
In words: LTEA_HepaRG_BID: Life Technologies and Expression Analysis (LTEA) Assay for Bcl-2 (BID) gene using HepaRG (AID 2283476). The method in brief: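 Gene expression by qRT-PCR in HepaRG cells after 48 h exposure, duplicate wells, eight half-log concentrations topping at 100 uM in 0.5% DMSO. Normalized to ACTB, GAPDH, POLR2A; bidirectional fitting relative to DMSO.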

Calls of active or inactive are those of the source. The calls were made as follows: active = hit-call score of the fitted dose curve at least 0.9, where 1 is the maximum; inactive = score below 0.9.

Apoptosis regulator Bcl-2 (Homo sapiens), sequence (P10415 whole entry, looked up): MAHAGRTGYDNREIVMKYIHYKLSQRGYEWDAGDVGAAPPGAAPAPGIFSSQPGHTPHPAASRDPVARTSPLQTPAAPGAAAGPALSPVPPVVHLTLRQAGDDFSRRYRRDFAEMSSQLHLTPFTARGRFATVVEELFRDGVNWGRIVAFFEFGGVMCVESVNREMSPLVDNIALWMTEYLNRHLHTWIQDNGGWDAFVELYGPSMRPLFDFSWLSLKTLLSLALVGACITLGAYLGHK
Caspase-3 (Homo sapiens), sequence (P42574 whole entry, looked up): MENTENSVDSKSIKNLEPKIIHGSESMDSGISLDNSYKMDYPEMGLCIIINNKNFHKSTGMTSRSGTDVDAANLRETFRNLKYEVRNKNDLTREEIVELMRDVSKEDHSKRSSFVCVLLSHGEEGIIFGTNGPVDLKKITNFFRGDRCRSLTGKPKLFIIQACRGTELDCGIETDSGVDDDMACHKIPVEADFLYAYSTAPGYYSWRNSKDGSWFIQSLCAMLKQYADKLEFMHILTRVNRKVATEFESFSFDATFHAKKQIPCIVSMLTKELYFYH
Cytochrome P450 2C19 (Homo sapiens), sequence (P33261 whole entry, looked up): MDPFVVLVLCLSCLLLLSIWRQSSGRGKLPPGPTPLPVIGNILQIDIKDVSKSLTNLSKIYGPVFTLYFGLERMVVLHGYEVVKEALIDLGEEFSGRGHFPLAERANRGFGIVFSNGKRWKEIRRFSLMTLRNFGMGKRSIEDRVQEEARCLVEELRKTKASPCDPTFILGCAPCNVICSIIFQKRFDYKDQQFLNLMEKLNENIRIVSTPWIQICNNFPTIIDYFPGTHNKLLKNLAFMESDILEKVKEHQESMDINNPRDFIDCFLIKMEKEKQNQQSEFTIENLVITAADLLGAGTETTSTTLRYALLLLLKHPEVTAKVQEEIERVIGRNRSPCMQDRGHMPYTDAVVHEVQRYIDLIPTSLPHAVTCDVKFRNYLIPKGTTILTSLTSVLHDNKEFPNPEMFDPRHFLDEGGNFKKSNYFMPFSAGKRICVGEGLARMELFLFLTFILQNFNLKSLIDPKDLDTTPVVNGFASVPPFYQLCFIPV
Cytochrome P450 3A4 (Homo sapiens), sequence (P08684 whole entry, looked up): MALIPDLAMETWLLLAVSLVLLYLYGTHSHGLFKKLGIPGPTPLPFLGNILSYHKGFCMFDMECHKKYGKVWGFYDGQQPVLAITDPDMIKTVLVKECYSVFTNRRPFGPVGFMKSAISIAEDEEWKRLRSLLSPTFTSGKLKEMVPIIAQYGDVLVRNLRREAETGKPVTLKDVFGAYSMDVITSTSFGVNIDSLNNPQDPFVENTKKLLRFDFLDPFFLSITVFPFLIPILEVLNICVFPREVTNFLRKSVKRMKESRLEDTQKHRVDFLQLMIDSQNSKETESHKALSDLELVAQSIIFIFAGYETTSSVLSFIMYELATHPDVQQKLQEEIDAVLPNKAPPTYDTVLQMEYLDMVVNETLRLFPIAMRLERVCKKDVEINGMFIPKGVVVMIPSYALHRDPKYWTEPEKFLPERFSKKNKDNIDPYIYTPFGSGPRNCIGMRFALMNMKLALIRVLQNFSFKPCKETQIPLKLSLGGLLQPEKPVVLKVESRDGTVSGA

For the molecule `ClC1=C(Cl)[C@]2(Cl)[C@@H]3[C@H]4C[C@H]([C@@H]5O[C@H]45)[C@@H]3[C@@]1(Cl)C2(Cl)Cl`, the outcome (in [1]; in test [2]; in test [3]; in test [4]; with BCL2L11 (gene 10018); with Caspase-3 (Homo sapiens)) was inactive. The call (in test [8]; in test [9]; in test [10]; with CYP2C8 (gene 1558); with CYP2C9 (gene 1559)) was inactive. The half-maximal activity concentration (AC50) in test [5] is 31.1 µM (active); in test [6], 50 µM (active); in [7], 9.92 µM (active); in [11] it was 1.01 µM (active); in [12], 2.63 µM (active); in the test with CYP2E1 (gene 1571), 22.6 µM (active). Further, in the test with CYP4A11 (gene 1579), the AC50 was 24.6 µM (active).
As to `O=S(=O)(O)C(F)(F)C(F)(F)C(F)(F)C(F)(F)F`, the outcome (in test [1]; in [2]; in [3]; in [4]; in test [5]; with BCL2L11 (gene 10018)) was inactive. Also, the molecule was classed as inactive (in test [6]; in test [7]; in the test with Caspase-3 (Homo sapiens); in test [8]; in test [9]; in [10]). Moreover, the molecule was called inactive (in [12]; with CYP2C8 (gene 1558); with CYP2C9 (gene 1559); in the test with CYP2E1 (gene 1571); with CYP4A11 (gene 1579); in [13]). In test [11], the AC50 is 52.5 µM (active).
For the molecule `O=C(O)C(F)(F)C(F)(F)C(F)(F)C(F)(F)C(F)(F)C(F)(F)C(F)(F)C(F)(F)F`, the AC50 in [1] is 50 µM (active); in test [3] it was 76.3 µM (active); in test [5] it was 78.4 µM (active); with BCL2L11 (gene 10018), 50 µM (active); in test [6], 82 µM (active); in test [7] it was 73.6 µM (active). Besides, the AC50 in test [9] was 83.6 µM (active); in [11] it was 82.4 µM (active); in [12] it was 87.1 µM (active); with CYP2C8 (gene 1558), 80 µM (active); with CYP2C9 (gene 1559) it was 80.5 µM (active); in the test with CYP2E1 (gene 1571) it was 93.9 µM (active). The AC50 is 89.5 µM (active) with CYP4A11 (gene 1579) and 81.7 µM (active) in [13]. Further, the molecule was classed as inactive (in test [2]; in test [4]; in test [14]; in the test with Caspase-3 (Homo sapiens); in [8]; in test [10]).

The term AC50 denotes the concentration giving half of the maximal activity seen.
